ERb SRC1 inh: inhibitors of ERβ-SRC1 coactivator interaction, primary screen, biochemical, TR-FRET, ERβ LBD, SRC-1 peptide; TR-FRET ER-beta LBD / SRC1-Cy5 peptide binding; receptor agonist-loaded with 1 µM estradiol; inhibition, % at 25.6 µM; 86,000 compounds, 1.3% hits; AID 633, 2007;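 active = compounds whose percent inhibition of the receptor-coactivator binding signal exceeds about 50% in the single-dose screen, limit read from the data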
ERa coact inh: ERα–SRC-1 coactivator interaction inhibitors, primary screen, biochemical, TR-FRET, ERα LBD, estradiol-bound; Estrogen receptor (Homo sapiens), P03372; TR-FRET ER-alpha LBD / SRC-1 peptide; 86,000 compounds, 1.7% hits; AID 629, 2007; inhibition, % at 25.6 µM; in the data active = inhibition above about 50%
ERa SRC1 pot: enhancers of ERα–SRC-1 coactivator binding, primary screen, biochemical, TR-FRET, ERα LBD, low estradiol. coactivator binding (% of control), % at 25.6 µM. TR-FRET ERalpha-LBD/SRC-Cy5 coactivator binding, 2 h; 100 = basal binding, no effect. Estrogen receptor (Homo sapiens), P03372. AID 639, 2007. 86,000 compounds, 1.3% hits; in the data active = activity above about 200%;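 note: binding measured in presence of low estradiol as agonist stimulus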
MMP-13 inhibitor: human MMP13 inhibitors, primary screen, biochemical, FRET peptide cleavage | inhibition, % at 4 µM | MMP-13 fTHP FRET cleavage, Mca fluorescence | 65,000 compounds, 0.07% hits;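 active = inhibition above the mean of compound-free control plate wells plus 3 SD, cut at about 14% in these data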
MT1-MMP txn act: MT1-MMP promoter reporter activation – cell-based, luciferase luminescence, primary screen. HT1080 MT1-MMP promoter luciferase reporter, overnight; hits give high values. activation factor at 10 µM. 86,000 compounds, 0.16% hits. AID 750, 2007;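 active = activation factor of at least 2 for MT1-MMP transcription at 10 µM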
Smad3 inh: Smad3/FoxH1 peptide binding inhibitors, primary screen, biochemical, TR-FRET. AID 630, 2007. inhibition, % at 25 µM. TR-FRET Smad3/Dy647-FoxH1 peptide binding, europium anti-His. Mothers against decapentaplegic homolog 3 (Homo sapiens), P84022. 88,000 compounds, 0.29% hits;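 active = compounds that reduce the energy-transfer binding signal between the protein and its labelled peptide by more than half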
Target sequence (P84022 whole entry, looked up): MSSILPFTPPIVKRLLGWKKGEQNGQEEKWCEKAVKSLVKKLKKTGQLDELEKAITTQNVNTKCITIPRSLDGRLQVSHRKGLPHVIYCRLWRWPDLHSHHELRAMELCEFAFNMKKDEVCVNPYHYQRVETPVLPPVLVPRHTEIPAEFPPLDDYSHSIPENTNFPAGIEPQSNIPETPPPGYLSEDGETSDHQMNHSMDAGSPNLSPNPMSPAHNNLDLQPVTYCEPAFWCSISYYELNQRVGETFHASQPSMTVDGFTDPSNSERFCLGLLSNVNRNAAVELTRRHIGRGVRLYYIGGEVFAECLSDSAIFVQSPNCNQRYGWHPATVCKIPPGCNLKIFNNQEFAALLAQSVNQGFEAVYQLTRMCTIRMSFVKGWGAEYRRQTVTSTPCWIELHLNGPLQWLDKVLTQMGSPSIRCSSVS
Hits are given with their value; i = inactive; nt = no result given; [ ] = dose if it differs, or a comment. Shown are actives, neighbours in structure and some others; about 3.5% of the full set was active somewhere.

SMILES	ERb SRC1 inh	ERa coact inh	ERa SRC1 pot	MMP-13 inhibitor	MT1-MMP txn act	Smad3 inh
O=C(OCC(=O)N1CCOCC1)c1ccc2c(c1)OCCO2	i	i	i	i	i	i
Cc1cc(-c2ccccc2)nc2cc(C(N)=O)nn12	nt	nt	nt	i	i	nt
O=C(CCN1CCOCC1)Nc1c(-c2ccccc2)c2cc(Br)ccc2[nH]c1=O	i	i	i	i	i	i
Cc1cccc(NC(=O)c2cc(NC(=O)C3CCCCC3C(=O)O)ccc2Cl)n1 (centres undefined)	i	i	i	i	i	i
CN(Cc1ccccc1)C(=O)CSc1nc2ccccc2c(=O)n1Cc1ccco1	i	i	i	i	i	i
N=c1c(C(=O)NCc2ccco2)cc2c(=O)n3ccccc3nc2n1Cc1ccc(Cl)cc1	58[fluorescence artefact?]	80[fluorescence artefact?]	i	i	i	i
Brc1ccc(-c2nnc(-c3ccco3)o2)cc1	i	i	i	i	i	i
CC1CCCN(S(=O)(=O)Cc2ccc(Cl)cc2)C1 (centres undefined)	i	i	i	nt	i	i
COc1cccc(C(=O)N(CN2CCCC2=O)c2cc(C)on2)c1	i	i	i	i	i	i
COc1cccc(-c2csc3nnc(SCC(=O)c4ccc(NC(C)=O)cc4)n23)c1	i	i	224	i	i	i
CCOc1ccc(N2CSC3=C(C#N)C(c4ccco4)CC(=O)N3C2)cc1 (centres undefined)	51.8	50.8	i	nt	i	i
COc1ccc(C2=NOC(C(=O)NCc3ccc(F)cc3)C2)cc1OC (centres undefined)	i	70[fluorescence artefact?]	i	i	i	i
CCOC(=O)Cn1c(C(F)(F)F)nc2nc(Cl)c(Cl)nc21	nt	nt	nt	nt	nt	56
Fc1ccc(NCc2cccnc2)cc1F	i	62.5	i	nt	i	i
Cc1cc(NC(=O)Cn2c(C)nc3ccccc3c2=O)ccc1Br	i	i	265	nt	nt	i
CCOc1ccc(C2C=C(c3ccccc3)Nc3ncnn32)cc1 (centres undefined)	i	i	i	i	i	i
COc1ccc2[nH]c3c(c2c1)CCn1c-3nc2ccccc2c1=O	i	80	i	i	i	i
O=C(Cn1[nH]c(=O)c2ccccc2c1=O)Nc1ccc2c(c1)CCC2	i	i	i	i	i	i
O=C(Nc1ccc(C2CCCCC2)cc1)C1CCCN(c2ncccn2)C1 (centres undefined)	i	i	223.3[fluorescence artefact?]	i	i	i
COc1ccccc1-c1cc(C(=O)NC(C)c2ccccc2)no1 (centres undefined)	i	i	276[fluorescence artefact?]	i	i	i
C(=N\n1cncn1)/c1ccc(N2CCOCC2)cc1	nt	nt	nt	i	i	nt
CCC(C)n1cnc2c(c1=O)c1nc3ccccc3nc1n2Cc1ccc2c(c1)OCO2 (centres undefined)	i	i	i	i	i	i
Nc1ccc(N2CCCCCC2)cc1	93[fluorescence artefact?]	97[fluorescence artefact?]	i	i	i	i
Cn1nc(-c2ccc(Cl)cc2)nc2c(=O)n(C)c(=O)nc1-2	i	i	i	nt	i	80
N#Cc1c(N)nc(SCC(=O)NCCc2ccccc2)c(C#N)c1-c1cccs1	i	i	i	i	i	i
SMILES	ERb SRC1 inh	ERa coact inh	ERa SRC1 pot	MMP-13 inhibitor	MT1-MMP txn act	Smad3 inh
N/C(Cc1ccc([N+](=O)[O-])cc1)=N\OC(=O)c1ccc2ccccc2c1	i	50	i	nt	i	i
COc1ccc(Cc2nc3ccc(S(=O)(=O)N4CCOCC4)cc3[nH]2)cc1	i	60	i	nt	i	i
CC(=O)Nc1ccc(Oc2ccc3nc(C)[nH]c3c2)cc1	i	i	i	i	i	i
CN1CCN(CCN2CCn3c2nc2ccccc23)CC1	i	i	i	i	i	i
Cc1cc(-c2nn3c(-c4ccccc4)nnc3s2)c2ccccc2n1	i	73	i	i	i	i
O=C(Nc1ccc(F)cc1)c1sc2cc(C(F)(F)F)cnc2c1-c1cccs1	i	i	i	nt	i	i
CC(=O)Nc1nonc1-c1nc2ccccc2n1CC1CC1	i	i	i	i	i	i
CCn1c(=O)c2cc(C(=O)Nc3cc(C)on3)sc2c2ccccc21	i	54[fluorescence artefact?]	i	i	i	i
CCN(CC)S(=O)(=O)c1ccc(Br)c(OC)c1	i	i	i	i	i	i
CCC(C)n1c(=O)c(C(=O)Nc2ccccc2S(N)(=O)=O)c(O)c2ccccc21 (centres undefined)	i	i	207.8	i	i	i
CN(C)CCNC(=O)c1cc2c(s1)-c1ccccc1OC2	i	i	i	nt	nt	i
CC(=O)C1=C(O)C(=O)N(c2nnn(C)n2)C1c1cccs1 (centres undefined)	79[fluorescence artefact?]	i	i	i	i	i
Cc1ccc(-n2nnnc2SCC(=O)Nc2ccc3c(c2)COC3=O)cc1C	i	73	i	i	i	i
O=S(=O)(NCc1csc(-c2cccnc2)n1)c1cccs1	i	71	i	i	i	i
Cc1cc(N2CCN(C(=O)c3ccco3)CC2)n2nc(C)c(-c3ccccc3)c2n1	i	i	220	i	i	i
Cc1cc(C)c(S(=O)(=O)Nc2ccc[nH]c2=O)c(C)c1	i	i	i	i	i	i
COc1ccc(OCCn2cc(/C(N)=N/O)c3ccccc32)cc1	i	i	i	nt	i	i
CCOC(=O)N1CCC(n2c(=S)[nH]c3cc(OCC)c(OCC)cc3c2=O)CC1	52[fluorescence artefact?]	i	i	i	i	i
CCOC(=O)C1=C(N)n2c(s/c(=C\c3cccnc3)c2=O)=C(C(=O)OCC)C1c1cccnc1 (centres undefined)	i	i	i	i	i	i
CCOc1cc(N2CCOCC2)c(OCC)cc1NC1=NCCCCC1	70[fluorescence artefact?]	i	i	i	i	i
COCCCn1c2nc3ccccc3nc2c2c(=O)n(Cc3ccccc3Cl)cnc21	i	i	257	i	i	i
C/C(N)=C(/C#N)C(=O)CSc1nnc(Nc2cccc(C)c2)s1	96[fluorescence artefact?]	91[fluorescence artefact?]	i	i	i	i
O=C(Nc1ccc(F)cc1F)c1noc2c1CCC2	91[fluorescence artefact?]	86[fluorescence artefact?]	i	i	i	i
CCSc1nnc(NC(=O)CSc2c(Cl)cccc2Cl)s1	i	i	i	nt	i	i
Cc1cccc(NC(=O)c2sc3nc(-c4ccccc4)cn3c2C)n1	i	i	i	i	i	i
COc1ccccc1-c1ccc(=O)n(CC(=O)NC(C)(C)C)n1	i	i	i	i	i	i
CCC(OC(=O)c1cccs1)C(=O)NCc1ccco1 (centres undefined)	i	i	i	i	i	i
CC(=O)Nc1ccc(NC(=O)C2CCCN(c3ncccn3)C2)cc1 (centres undefined)	i	i	i	nt	i	i
